In PubChem BioAssay (NCI):
About 83,000 compounds went through this panel and 20% of them were active in at least one assay; those are over-represented in the sample as a whole.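 How to read the values: 0–100, growth inhibition (40 = 60% inhibited); 0, no net growth; -100 to 0, cell death (-40 = 40% of starting cells died; -100 = all dead).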 A number with no mark means an inactive call. Active and inactive are the calls of the source. Rule for the calls: active = growth percent below 10; inactive = the rest.

What was measured:
Experiment in all cases: NCI-60 one-dose screen, 48 h (100 = growth as untreated, 0 = no growth, -100 = all killed)
Conditions in all cases: 10 µM unless noted
[1] = tested on: NCI-H23 lung
[2] = tested on: NCI-H226 lung
[3] = tested on: NCI-H322M lung
[4] = tested on: NCI-H460 lung
[5] = tested on: HOP-92 NSCLC
[6] = tested on: NCI-H522 lung
[7] = tested on: A549/ATCC NSCLC
[8] = tested on: 786-0 renal
[9] = tested on: COLO 205 colon
[10] = tested on: HOP-62 NSCLC

Cc1n[nH]c2ccc(Br)cc2c1=O
growth [1]: 98.3% | growth [2]: 96.5% | growth [3]: 98.7% | growth [4]: 110% | growth [5]: 103% | growth [6]: 83.6% | growth [7]: 99% | growth [8]: 102% | growth [9]: 106%

O=[N+]([O-])c1cc(NS(=O)(=O)c2ccccc2)ccc1NS(=O)(=O)c1ccccc1
growth [1]: 112% | growth [2]: 104% | growth [3]: 135% | growth [4]: 93.3% | growth [5]: 97.8% | growth [6]: 80.9% | growth [7]: 97.9% | growth [8]: 102% | growth [9]: 109%

CCCCCCCCCCCCCCCCCC1=NC(C)(C)CN1CC(C)O (stereo unspecified)
growth [1]: 84.8% | growth [2]: 102% | growth [3]: 71.4% | growth [4]: 4.24% (active) | growth [5]: 43.6% | growth [6]: 25.8% | growth [7]: 19.1% | growth [8]: 83.9% | growth [9]: 34%

COC(=O)c1nc(-c2ccccc2)oc1S(=O)(=O)NCC(c1ccc(Cl)cc1)N1CCOCC1 (stereo unspecified)
growth [1]: 89.1% | growth [2]: 90.7% | growth [3]: 98.3% | growth [4]: 87.2% | growth [5]: 70.9% | growth [6]: 23.8% | growth [7]: 90.5% | growth [8]: 51.9% | growth [9]: 78.1%

Nc1nc(N)c2c(n1)NC(c1ccc(Cl)cc1)C1CCc3ccccc3C1=N2 (stereo unspecified)
growth [1]: 47.2% | growth [2]: 60.2% | growth [3]: 71.7% | growth [10]: 84.2% | growth [4]: 22.7% | growth [6]: 76.7% | growth [7]: 64% | growth [8]: 64.4% | growth [9]: 51.6%

O=C(Cc1ccc(NC(=O)c2cccc(Cl)c2)cc1)NCc1ccccc1
growth [1]: 73.2% | growth [2]: 87% | growth [3]: 73.9% | growth [4]: 28.8% | growth [5]: 72.2% | growth [6]: 55.1% | growth [7]: 43.9% | growth [8]: 53.6% | growth [9]: 39.3%

C=CC(=O)Nc1ccc(Oc2nccc(Nc3nnc(-c4ccc(C)cc4)s3)n2)cc1
growth [1]: 79.9% | growth [2]: 86.2% | growth [3]: 98.7% | growth [10]: 83.5% | growth [4]: 59.9% | growth [6]: 24.3% | growth [7]: 77% | growth [8]: 70.8% | growth [9]: 100%

Cc1nc2c(=O)nc3s/c(=C\c4ccco4)c(=O)n3c2nc1C
growth [1]: 96.8% | growth [2]: 97% | growth [3]: 93.5% | growth [4]: 101% | growth [5]: 85.8% | growth [6]: 85.1% | growth [7]: 81.2% | growth [8]: 97.1% | growth [9]: 116%

CNC1=CC(=O)c2c(C(=O)OC)c(C)[n+]([O-])c(C)c2C1=O
growth [1]: 40% | growth [2]: 82.1% | growth [3]: 71.9% | growth [4]: 28.2% | growth [5]: 106% | growth [6]: 23.3% | growth [7]: 55.3% | growth [8]: 97.9% | growth [9]: 8.07% (active)

CCOc1cccc(/C=N/NC(=O)c2cccc(Nc3ccnc(C(F)(F)F)c3)c2)c1O
growth [1]: 24.9% | growth [2]: 32.9% | growth [3]: 36.5% | growth [10]: 12.3% | growth [4]: 7.86% (active) | growth [6]: 40.4% | growth [7]: 38% | growth [8]: 2.63% (active) | growth [9]: 37%

Cc1ccc(S(=O)(=O)N2CCC(=O)c3ccccc32)cc1
growth [1]: 85% | growth [2]: 93.9% | growth [3]: 89.3% | growth [10]: 80.8% | growth [4]: 86.5% | growth [6]: 84% | growth [7]: 102% | growth [8]: 93.7% | growth [9]: 76.4%

CN1CCN(CCOc2ccc(-c3cnc4c(-c5cccc(F)c5F)cnn4c3)cc2)CC1
growth [1]: 35.9% | growth [2]: 97.9% | growth [3]: 96% | growth [4]: -55.9% (active) | growth [5]: 100% | growth [6]: 88.6% | growth [7]: -7.4% (active) | growth [8]: -61.4% (active) | growth [9]: 87.6%

COc1cc(/C=N/Nc2ccc(Br)cc2)cc(OC)c1OC
growth [1]: 75.8% | growth [2]: 80.1% | growth [3]: 66.3% | growth [4]: 31.1% | growth [5]: 98.2% | growth [6]: 39.8% | growth [7]: 54.9% | growth [8]: 77.8% | growth [9]: 86.9%

COc1cc(C(=O)c2c(-c3ccccc3)oc3c(OC)cccc23)cc(OC)c1OC
growth [1]: 23.8% | growth [2]: 8.39% (active) | growth [3]: 46.2% | growth [4]: 3.18% (active) | growth [5]: -1.18% (active) | growth [6]: 13.9% | growth [7]: 17% | growth [8]: 9.22% (active) | growth [9]: -15.7% (active)

C=C(C)[C@@H]1CCC[C@]2(C(=O)N3CCN(C)CC3)CC[C@]3(C)[C@@H](CC[C@@H]4[C@@]5(C)CC/C(=N\NC(=O)c6ccncc6)C(C)(C)[C@@H]5CC[C@]43C)[C@@H]12
growth [1]: 93.3% | growth [2]: 101% | growth [3]: 93.7% | growth [4]: 88% | growth [5]: 107% | growth [6]: 98.3% | growth [7]: 99.5% | growth [8]: 93.6% | growth [9]: 99.1%

COc1ccc(C#Cc2ccc(=O)oc2-c2cc(OC)c(OC)c(OC)c2)cc1O
growth [1]: 45.7% | growth [2]: 71.3% | growth [3]: 49.7% | growth [4]: 15.3% | growth [5]: 48.4% | growth [6]: 20.6% | growth [7]: 42.6% | growth [8]: 54.3% | growth [9]: 69.4%

CCOC(=O)c1ccccc1-c1c2ccc(=[N+](C)C)cc-2oc2cc(N(C)C)ccc12
growth [1]: 93% | growth [2]: 19.5% | growth [3]: 12.6% | growth [10]: 6.81% (active) | growth [4]: 3.9% (active) | growth [6]: 14.2% | growth [7]: 12% | growth [8]: 20.5% | growth [9]: -46.6% (active)

COc1cccc(NCc2nnc(Nc3ccc(Cl)cc3)c3ccccc23)c1
growth [1]: 2.05% (active) | growth [2]: -22.9% (active) | growth [3]: 3.32% (active) | growth [4]: 0.101% (active) | growth [5]: -32.8% (active) | growth [6]: -43.8% (active) | growth [7]: 2.56% (active) | growth [8]: -5.76% (active) | growth [9]: -22.2% (active)

O=C(/C=C/C12c3ccccc3C(c3ccccc31)C1C(=O)NC(=O)C12)c1ccc(Br)cc1 (stereo unspecified)
growth [1]: 50% | growth [2]: 94.4% | growth [3]: 55.8% | growth [4]: 34.6% | growth [5]: 74.5% | growth [6]: 47.1% | growth [7]: 50.2% | growth [8]: 69.2% | growth [9]: 58.8%

COc1ccc(/C=C/C(=O)c2ccc(NC(=O)CSc3nc4c([nH]3)c(=O)n(C)c(=O)n4C)cc2)cc1OC
growth [1]: 93% | growth [2]: 81.1% | growth [3]: 81% | growth [4]: 94.6% | growth [5]: 73.2% | growth [6]: 96.8% | growth [7]: 87.7% | growth [8]: 82.3% | growth [9]: 117%

COc1ccccc1N(C(C)=O)C1=C(Cl)C(=O)c2ccccc2C1=O
growth [1]: -12.1% (active) | growth [2]: 23.7% | growth [3]: 38% | growth [4]: 4.81% (active) | growth [5]: -14.9% (active) | growth [6]: -78% (active) | growth [7]: 8.36% (active) | growth [8]: 37.2% | growth [9]: -11.7% (active)

CCN1C(=O)N(CC)C2C1NN=c1s/c(=C\c3ccc[nH]3)c(=O)n12 (stereo unspecified)
growth [1]: 42.9% | growth [2]: 68% | growth [3]: 36.5% | growth [4]: 4.38% (active) | growth [5]: 54.2% | growth [6]: -15.6% (active) | growth [7]: 7.44% (active) | growth [8]: 31% | growth [9]: 4.65% (active)

C=CC(=O)Nc1ccc(Nc2nccc(-c3ccc(N4CCCC4)c(C#N)c3)n2)cc1
growth [1]: 62.1% | growth [2]: 52.7% | growth [3]: 41.2% | growth [4]: 0.189% (active) | growth [5]: 60.9% | growth [6]: 12.4% | growth [7]: 14.7% | growth [8]: -67.4% (active) | growth [9]: 7.29% (active)

CC(C)(C)n1cc(-c2ccnc(NCCCNS(=O)(=O)c3cccc4ccccc34)c2)c(-c2cccc(F)c2)n1
growth [1]: 68.3% | growth [2]: 85.6% | growth [3]: 92.9% | growth [4]: 73.3% | growth [5]: 46.8% | growth [6]: 80.5% | growth [7]: 73.4% | growth [8]: 71.2% | growth [9]: 68.8%

C#COc1cccc(Nc2ncnc3cc(NC(=O)[C@@H](C)Cl)ccc23)c1
growth [1]: 22.8% [6.25 µM] | growth [2]: 41.4% [6.25 µM] | growth [3]: 38.9% [6.25 µM] | growth [4]: 6.36% [6.25 µM] (active) | growth [5]: 57.5% [6.25 µM] | growth [6]: -34.7% [6.25 µM] (active) | growth [7]: 6.69% [6.25 µM] (active) | growth [8]: 17% [6.25 µM] | growth [9]: 3.72% [6.25 µM] (active)

O=C(CCCCCCN1CC(=O)N2[C@H](c3ccc(Cl)cc3)c3[nH]c4ccccc4c3C[C@@H]2C1=O)NO
growth [1]: 60.2% | growth [2]: 84.1% | growth [3]: 64.1% | growth [4]: 54.2% | growth [5]: 44.4% | growth [6]: 32.8% | growth [7]: 90.1% | growth [8]: 92.9% | growth [9]: 57.3%

O=C(Nc1ncc(Cc2cc(C(F)(F)F)ccc2Cl)s1)c1cccs1
growth [1]: 58.2% | growth [2]: 76.5% | growth [3]: 65.5% | growth [10]: 42.5% | growth [4]: 32.2% | growth [6]: 35.2% | growth [7]: 37.8% | growth [8]: 79.6% | growth [9]: 56.2%

COc1cc(Cl)c(C)cc1NC(=O)c1cc2ccccc2cc1O
growth [1]: 2% (active) | growth [2]: 13.3% | growth [3]: 9.8% (active) | growth [4]: 6.83% (active) | growth [5]: -15.4% (active) | growth [6]: -11.5% (active) | growth [7]: 10% | growth [8]: 14.1% | growth [9]: 86.9%

COc1ccc(C2=NN(C(C)=O)C(c3cn(-c4ccccc4)nc3-c3ccc(Cl)cc3)C2)cc1 (stereo unspecified)
growth [1]: 9.25% (active) | growth [2]: 33.6% | growth [3]: 47.8% | growth [4]: 5.58% (active) | growth [5]: 18.1% | growth [6]: 47.5% | growth [7]: 14.3% | growth [8]: -17.5% (active) | growth [9]: 4.9% (active)
